Test [1] deals with Glucocorticoid receptor (Homo sapiens) (UniProt P04150). Briefly: ATG_GR_TRANS: Attagene TRANS-FACTORIAL HepG2 Assay for human Glucocorticoid Receptor (GR) (AID 2282978).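 Also: activators score as hits since higher reporter transcript over DMSO is fitted.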 The following applies: HepG2 Attagene TRANS GR reporter, mRNA transcription. In a few lines:
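HepG2 cells transiently transfected with GAL4-UAS reporter units and exogenous GR-Gal4 chimera, dosed 24 h. Reporter mRNA by RT-PCR, FAM labeling, HpaI digest and capillary electrophoresis; gain-of-signal fit versus DMSO.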

In test [2] the target is Oxysterols receptor LXR-alpha (Homo sapiens) (UniProt Q13133). Briefly: ATG_LXRa_TRANS: Attagene TRANS-FACTORIAL HepG2 Assay for human Liver X Receptor alpha (LXRa) (AID 2282980). Particulars: HepG2 Attagene TRANS reporter, LXRa transactivation. The method in brief:
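Chemical-induced reporter mRNA measured by RT-PCR with fluorescent labelling and capillary electrophoresis after 24 h dosing of transiently transfected HepG2 cells expressing exogenous NR-Gal4 chimeras; increases scored against DMSO baseline.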

The target of test [3] is Oxysterols receptor LXR-beta (Homo sapiens) (UniProt P55055). The test can be described thus: ATG_LXRb_TRANS: Attagene TRANS-FACTORIAL HepG2 Assay for human Liver X Receptor beta (LXRb) (AID 2282981). Particulars: HepG2 Attagene TRANS GAL4-LXRb reporter, mRNA. The method in brief:
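Gain-of-signal mRNA reporter endpoint, DMSO as negative control. Transiently transfected HepG2 cells carrying the NR-Gal4 chimera and GAL4-UAS reporter units were treated 24 h; transcripts quantified by RT-PCR and capillary electrophoresis fluorescence.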

Test [4] is described as follows: ATG_M_32_TRANS: Attagene TRANS-FACTORIAL HepG2 Assay for M32 Transcription Factor (Internal Marker) (AID 2282984).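 Also: transcript level of a background control reporter unit measured by RT-PCR and capillary electrophoresis.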 Particulars: HepG2 Attagene TRANS M32 internal marker reporter. The method in brief: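 Capillary electrophoresis of 6-FAM-labelled reporter fragments gives the signal; data fitted for gain over DMSO negative control. Source: HepG2 cells bearing transient multiple reporter transcription units, 24 h exposure.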

Test [5] concerns the target Nuclear receptor subfamily 4 group A member 2 (Homo sapiens) (UniProt P43354). Briefly: ATG_NURR1_TRANS: Attagene TRANS-FACTORIAL HepG2 Assay for human Nuclear Receptor Related Protein 1 (NURR1) (AID 2282985). Particulars: HepG2 Attagene TRANS reporter, mRNA readout. The method in brief:
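HepG2 / transient MRTU transfection / 24 h compound exposure / RT-PCR + CE fluorescence of reporter mRNA / gain-of-signal vs DMSO.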

The target in test [6] is Transcriptional activator Myb (Homo sapiens) (UniProt P10242). The test can be described thus: ATG_Myb_CIS: Attagene CIS-FACTORIAL HepG2 Assay for human Myeloblastosis (Myb) Proto-Oncogene Transcription Factor (AID 2282986; active = hit-call score of the fitted dose curve at least 0.9, where 1 is the maximum; inactive = score below 0.9). Particulars: HepG2 Attagene CIS-FACTORIAL Myb reporter transcription; actives raise or lower the signal. In a few lines: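 Transiently transfected HepG2 cells carrying a multiplexed cis-promoter reporter set report endogenous Myb activity after 24 h compound exposure. Reporter mRNA is read by RT-PCR with capillary electrophoresis of fluorescent products, fitted bidirectionally against DMSO.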
Transcriptional activator Myb (Homo sapiens), sequence (P10242 whole entry, looked up): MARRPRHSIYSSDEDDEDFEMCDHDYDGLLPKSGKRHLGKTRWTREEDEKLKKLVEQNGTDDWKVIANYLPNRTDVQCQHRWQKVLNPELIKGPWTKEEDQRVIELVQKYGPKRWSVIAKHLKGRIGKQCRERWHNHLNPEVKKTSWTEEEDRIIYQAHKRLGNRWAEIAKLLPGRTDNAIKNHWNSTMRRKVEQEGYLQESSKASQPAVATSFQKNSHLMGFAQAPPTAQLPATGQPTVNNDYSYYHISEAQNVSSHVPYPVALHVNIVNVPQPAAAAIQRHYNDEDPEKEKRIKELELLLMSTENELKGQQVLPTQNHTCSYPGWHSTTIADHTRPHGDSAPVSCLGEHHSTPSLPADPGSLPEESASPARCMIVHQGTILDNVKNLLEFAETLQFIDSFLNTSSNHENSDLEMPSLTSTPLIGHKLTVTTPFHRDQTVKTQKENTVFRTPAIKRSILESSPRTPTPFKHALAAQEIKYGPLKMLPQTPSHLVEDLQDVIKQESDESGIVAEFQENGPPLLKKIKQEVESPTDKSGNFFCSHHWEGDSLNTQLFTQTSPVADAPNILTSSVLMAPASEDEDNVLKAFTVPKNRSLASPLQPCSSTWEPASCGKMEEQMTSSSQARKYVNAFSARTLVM

Test [7] has as its target Nuclear respiratory factor 1 (Homo sapiens) (UniProt Q16656). The test can be described thus: ATG_NRF1_CIS: Attagene CIS-FACTORIAL HepG2 Assay for human Nuclear Respiratory Factor 1 (NRF1) Orphan Gene (AID 2282987; active = hit-call score of the fitted dose curve at least 0.9, where 1 is the maximum; inactive = score below 0.9). The following applies: HepG2 NRF1 cis-element reporter, Attagene multiplex; actives raise or lower the signal. In a few lines:
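HepG2 cells transiently transfected with multiple cis-regulated reporter units, exposed 24 h. Reporter mRNAs measured by RT-PCR, fluorescent labelling, HpaI digestion and capillary electrophoresis; bidirectional fitting against DMSO.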

Test [8] is described as follows: ATG_NFI_CIS: Attagene CIS-FACTORIAL HepG2 Assay for human Nuclear Factor I (NFI) (AID 2282989; active = hit-call score of the fitted dose curve at least 0.9, where 1 is the maximum; inactive = score below 0.9). The following applies: HepG2 cis-regulatory reporter, NFI response element transcription; actives raise or lower the signal. The method in brief: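 After transient transfection of HepG2 with cis-promoter reporter constructs and 24 h dosing, RNA is reverse-transcribed, amplified, 6-FAM end-labelled and HpaI-digested before capillary analysis. Bidirectional curve fitting against DMSO.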

Test [9] addresses Bile acid receptor (Homo sapiens) (UniProt Q96RI1). Briefly: ATG_FXR_TRANS: Attagene TRANS-FACTORIAL HepG2 Assay for Farnesoid X Receptor (FXR) (AID 2282979).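 Also: hits raise reporter mRNA above DMSO so AC50 marks FXR activation.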 Particulars: HepG2 Attagene TRANS FXR-GAL4 reporter transcription. The method in brief:
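Reporter transcripts from transfected HepG2 cells were measured 24 h after dosing, using RT-PCR with capillary electrophoresis of 6-FAM-labelled fragments. The read-out reflects activity of exogenous FXR-Gal4 chimera on GAL4-UAS units, with induction relative to DMSO.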

Test [10] can be described thus: ATG_M_06_TRANS: Attagene TRANS-FACTORIAL HepG2 Assay for M06 Transcription Factor (Internal Marker) (AID 2282983). Particulars: HepG2 Attagene TRANS M06 internal marker reporter. In a few lines:
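Cells: HepG2, transient multi-reporter transfection. Exposure: 24 h. Detection: RT-PCR, 6-FAM labelling, HpaI digestion (2 h, 37 °C), capillary electrophoresis. Baseline: DMSO.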

The term AC50 denotes the concentration at which the activity in the assay is half-maximal.

Results filed as inconclusive are left out. The source made the active and inactive calls. The calls were made as follows, unless noted: active = hit-call score of the fitted dose curve at least 0.9, where 1 is the maximum; inconclusive = response in the unintended direction; inactive = score below 0.9.

Nuclear receptor subfamily 4 group A member 2 (Homo sapiens), sequence (P43354 whole entry, looked up): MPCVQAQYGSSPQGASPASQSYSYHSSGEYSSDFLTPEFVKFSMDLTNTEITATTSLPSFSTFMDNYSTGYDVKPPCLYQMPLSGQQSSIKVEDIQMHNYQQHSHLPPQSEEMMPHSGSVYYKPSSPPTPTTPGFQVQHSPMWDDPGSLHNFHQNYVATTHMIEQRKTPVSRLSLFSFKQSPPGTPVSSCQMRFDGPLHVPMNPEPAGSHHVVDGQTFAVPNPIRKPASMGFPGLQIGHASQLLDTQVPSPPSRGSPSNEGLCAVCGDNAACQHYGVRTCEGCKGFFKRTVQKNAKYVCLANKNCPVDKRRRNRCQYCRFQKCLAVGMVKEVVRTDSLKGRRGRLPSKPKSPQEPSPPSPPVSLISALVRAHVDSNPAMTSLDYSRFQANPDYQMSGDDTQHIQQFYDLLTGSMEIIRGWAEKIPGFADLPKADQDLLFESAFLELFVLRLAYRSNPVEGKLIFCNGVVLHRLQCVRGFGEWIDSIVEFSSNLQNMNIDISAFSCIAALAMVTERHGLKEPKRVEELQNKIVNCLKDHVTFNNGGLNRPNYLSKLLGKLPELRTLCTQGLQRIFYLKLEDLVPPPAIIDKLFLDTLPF
Nuclear respiratory factor 1 (Homo sapiens), sequence (Q16656 whole entry, looked up): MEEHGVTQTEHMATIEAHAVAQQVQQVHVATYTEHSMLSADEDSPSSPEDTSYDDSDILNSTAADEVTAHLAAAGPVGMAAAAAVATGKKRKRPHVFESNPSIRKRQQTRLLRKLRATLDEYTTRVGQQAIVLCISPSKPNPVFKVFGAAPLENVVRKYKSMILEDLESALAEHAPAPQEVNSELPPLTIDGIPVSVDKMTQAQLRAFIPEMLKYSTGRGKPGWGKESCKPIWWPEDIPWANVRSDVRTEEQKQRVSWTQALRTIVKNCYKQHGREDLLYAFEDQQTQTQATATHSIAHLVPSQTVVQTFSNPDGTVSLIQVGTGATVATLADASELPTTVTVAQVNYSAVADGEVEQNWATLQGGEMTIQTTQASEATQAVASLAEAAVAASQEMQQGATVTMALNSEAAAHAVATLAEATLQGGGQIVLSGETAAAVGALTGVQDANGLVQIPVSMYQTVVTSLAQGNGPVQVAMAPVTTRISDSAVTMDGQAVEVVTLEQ
Bile acid receptor (Homo sapiens), sequence (Q96RI1 whole entry, looked up, the tested form may be a part): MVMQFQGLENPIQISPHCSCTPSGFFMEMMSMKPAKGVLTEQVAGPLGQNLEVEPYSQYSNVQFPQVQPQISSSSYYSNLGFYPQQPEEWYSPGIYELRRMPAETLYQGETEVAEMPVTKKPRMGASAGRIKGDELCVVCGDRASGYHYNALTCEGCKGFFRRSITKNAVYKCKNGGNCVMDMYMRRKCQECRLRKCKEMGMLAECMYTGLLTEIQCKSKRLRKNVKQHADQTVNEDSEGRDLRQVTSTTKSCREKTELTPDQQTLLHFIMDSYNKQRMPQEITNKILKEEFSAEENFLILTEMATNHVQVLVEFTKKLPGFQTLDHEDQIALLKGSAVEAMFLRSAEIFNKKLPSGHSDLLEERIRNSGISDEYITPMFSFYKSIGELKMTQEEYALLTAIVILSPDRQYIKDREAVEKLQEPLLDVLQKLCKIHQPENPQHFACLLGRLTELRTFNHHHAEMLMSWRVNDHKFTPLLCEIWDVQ
Oxysterols receptor LXR-beta (Homo sapiens), sequence (P55055 whole entry, looked up, the tested form may be a part): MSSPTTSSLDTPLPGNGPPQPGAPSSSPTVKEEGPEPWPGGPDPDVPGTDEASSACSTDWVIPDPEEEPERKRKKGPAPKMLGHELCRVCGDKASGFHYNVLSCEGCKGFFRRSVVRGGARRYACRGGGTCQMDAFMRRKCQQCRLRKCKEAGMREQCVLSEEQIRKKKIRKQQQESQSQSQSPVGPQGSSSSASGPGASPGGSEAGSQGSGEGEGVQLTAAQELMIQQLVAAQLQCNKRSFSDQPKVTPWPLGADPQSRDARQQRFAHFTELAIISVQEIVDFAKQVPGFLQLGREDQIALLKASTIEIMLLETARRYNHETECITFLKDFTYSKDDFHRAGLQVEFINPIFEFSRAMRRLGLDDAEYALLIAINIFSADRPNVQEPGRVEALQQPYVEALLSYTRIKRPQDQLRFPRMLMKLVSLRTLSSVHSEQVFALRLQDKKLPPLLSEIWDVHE
Glucocorticoid receptor (Homo sapiens), sequence (P04150 whole entry, looked up, the tested form may be a part): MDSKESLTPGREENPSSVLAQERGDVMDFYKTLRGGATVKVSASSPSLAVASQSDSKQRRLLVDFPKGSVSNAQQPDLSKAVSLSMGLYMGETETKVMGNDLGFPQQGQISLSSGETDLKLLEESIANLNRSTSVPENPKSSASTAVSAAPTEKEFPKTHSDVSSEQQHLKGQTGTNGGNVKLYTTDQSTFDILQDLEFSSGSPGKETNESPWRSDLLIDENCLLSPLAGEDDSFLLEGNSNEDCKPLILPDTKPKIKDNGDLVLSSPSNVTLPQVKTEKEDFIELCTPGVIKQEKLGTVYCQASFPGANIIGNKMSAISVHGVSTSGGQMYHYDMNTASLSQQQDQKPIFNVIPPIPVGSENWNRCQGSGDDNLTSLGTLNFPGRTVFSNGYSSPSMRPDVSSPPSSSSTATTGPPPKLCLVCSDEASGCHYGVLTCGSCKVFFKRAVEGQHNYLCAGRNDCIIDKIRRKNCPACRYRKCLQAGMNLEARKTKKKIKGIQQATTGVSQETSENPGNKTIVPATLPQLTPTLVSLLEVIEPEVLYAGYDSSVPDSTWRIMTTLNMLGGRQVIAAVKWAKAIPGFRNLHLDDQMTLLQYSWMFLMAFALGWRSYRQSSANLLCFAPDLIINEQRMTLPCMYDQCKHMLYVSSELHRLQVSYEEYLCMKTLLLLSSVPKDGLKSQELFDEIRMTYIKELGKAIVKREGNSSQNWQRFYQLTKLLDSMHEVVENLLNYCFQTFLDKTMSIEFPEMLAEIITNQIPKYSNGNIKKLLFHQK
Oxysterols receptor LXR-alpha (Homo sapiens), sequence (Q13133 whole entry, looked up, the tested form may be a part): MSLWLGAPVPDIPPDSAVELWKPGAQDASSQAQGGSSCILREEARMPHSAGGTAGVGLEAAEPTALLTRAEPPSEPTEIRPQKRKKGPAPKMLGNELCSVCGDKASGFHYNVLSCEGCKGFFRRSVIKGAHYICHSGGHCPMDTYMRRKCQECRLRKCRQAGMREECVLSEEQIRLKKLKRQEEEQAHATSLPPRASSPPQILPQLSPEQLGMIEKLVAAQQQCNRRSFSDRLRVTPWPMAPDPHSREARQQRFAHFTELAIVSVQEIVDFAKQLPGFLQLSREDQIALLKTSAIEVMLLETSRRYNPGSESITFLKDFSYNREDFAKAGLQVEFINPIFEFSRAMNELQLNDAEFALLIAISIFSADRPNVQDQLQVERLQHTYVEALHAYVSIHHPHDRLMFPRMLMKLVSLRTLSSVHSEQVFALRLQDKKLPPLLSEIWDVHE

Turning to `CCCN(C1CCN(C(=O)C2CCNCC2)CC1)[C@@H]1CCc2ccc(OC)cc2C1`, the result in [1], in [2], in test [3], in [4], in [5] and in test [6] was inactive. Besides, the compound was classed as inactive in test [7] and in test [8].

Turning to `Cc1[nH]cnc1C[C@H]1CCc2c(C)c3ccccc3n2C1=O`, the call in test [1], in test [9], in test [2], in [3], in [10] and in [4] was inactive. In addition, the compound was called inactive in test [5], in [6] and in test [8]. In addition, in test [7], the AC50 is 13.1 µM (active).

Regarding `CCCCC(CC)COC(=O)CCCCCCCCC(=O)OCC(CC)CCCC` (stereo not given), the result in test [1], in [2], in test [3], in test [4], in [5] and in [6] was inactive. The outcome in [7] and in test [8] was inactive.

With `Oc1ccc2c(c1)-c1ccccc1C2`, the call in [1], in test [9], in [10], in [4] and in test [7] was inactive. In test [8], the AC50 is 37.9 µM (active).

In the case of `CC(C)c1cccc(C(C)C)c1N1C(=O)c2ccc(O)cc2C1=O`, the result in test [1], in test [3], in [4] and in test [5] was inactive. Further, the values for the concentration at half-maximal activity (AC50) in test [9], in test [7] and in [8] were 19.8 µM (active), 152 µM (active) and 62.9 µM (active), respectively.

On to `COc1ccc(-n2nc(C(F)F)cc2-c2ccc(S(C)=O)cc2)cc1` (stereo not given), for which the compound was called inactive in test [1], in test [2], in test [3], in [4], in test [7] and in test [8].

For `CCCCCCc1ccc(O)cc1O`, the result in test [1], in test [2], in test [10], in [5], in [6] and in test [7] was inactive. Besides, the compound was called inactive in test [8].

As to `COc1ccc2sc(C(=O)Nc3nnn[nH]3)c(OC(C)C)c2c1`, the outcome in test [1], in [9], in test [10], in test [4], in [5] and in test [7] was inactive. For the same compound, the compound was called inactive in [8].

On to `CC(C)=CCCC(C)=CC=O`, for which the compound was classed as inactive in [1], in [2], in test [10], in test [4], in test [7] and in test [8]. In addition, in [5], the AC50 is 100 µM (active).

Take `CC(C)CCCCCCCOC(=O)CCCCC(=O)OCCCCCCCC(C)C`: the call in [1], in test [2], in test [4], in test [6], in [7] and in test [8] was inactive.

Take `O=C(O)c1cc(N=Nc2ccc(S(=O)(=O)Nc3ccccn3)cc2)ccc1O`: the compound was classed as inactive in test [1], in test [2], in [4], in test [6], in [7] and in [8].

Take `O=C(CCCCCCCCc1cccnc1)N1CCC(C=C(c2ccccc2)c2ccccc2)CC1`: the AC50 in test [1] was 100 µM (active); in test [6], 60.2 µM (active). Further, the compound was called inactive in [2], in test [10], in test [4], in [5], in [7] and in test [8].

As for `COc1cccc(-c2ccc(/C=C\CN3CCCCCC3)cc2Cl)c1`, the call in test [1], in [9], in test [2], in test [3], in test [10] and in test [5] was inactive. For the same compound, the compound was called inactive in [6], in test [7] and in test [8].

With `O=C1CCC(N2C(=O)c3ccccc3C2=O)C(=O)N1` (stereo not given), the compound was called inactive in [1], in [2], in [10], in test [4], in test [5] and in test [7]. Also, in test [8], the call was inactive.

With `CC(O)CN(CCN(CC(C)O)CC(C)O)CC(C)O` (stereo not given), the compound was classed as inactive in test [1], in [2], in [5], in test [6], in test [7] and in test [8].

Turning to `Nc1nc2ncc(CNc3ccc(C(=O)N[C@@H](CCC(=O)O)C(=O)O)cc3)nc2c(=O)[nH]1`, the call in [1], in test [2], in test [3], in [7] and in test [8] was inactive.

`CC[C@H](C)C(=O)O[C@H]1C[C@@H](C)C=C2C=C[C@H](C)[C@H](CC[C@@H]3C[C@@H](O)CC(=O)O3)[C@H]21`: the call in test [1], in test [9], in [2], in test [10], in test [4] and in test [5] was inactive. Moreover, the call in [6], in [7] and in test [8] was inactive.

`COCCOc1cc2cc(C(=O)NC3CCN(C(C)C)CC3)n(CC(=O)Nc3ccc(Cl)cn3)c2cn1`: the compound was classed as inactive in [1], in test [9], in test [2], in test [10], in test [4] and in [6]. Further, the result in [7] and in [8] was inactive.
